# Results reported in PubChem BioAssay AID1490 (National Center for Advancing Translational Sciences (NCATS), 2009).
# Several values for one entry are separate records, joined by “and”; a condition that tells them apart may be missing. Equal values may be shown once. Hit rate of the full screen: of about 310,000 compounds, about 11,000 (3.5%) were called active. Another 4% or so got no clear call; they are omitted. Calls follow the shape of the dose curve; as a rule, active = well fitted inhibition curve with a large enough effect; inconclusive = small, poorly fitted or top-dose-only effect, or another doubt; inactive = no such curve, though single readings can be large or run the other way. Shown is part of a subset that was picked to be rich in actives.
# Target: 4'-phosphopantetheinyl transferase ffp (Bacillus subtilis) (UniProt Q9F4F7)
# Experiment: qHTS Assay for Inhibitors of Bacillus subtilis Sfp phosphopantetheinyl transferase (PPTase);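 also: the enzyme is Sfp with the accession as filed and its product quenches rhodamine fluorescence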;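 as to largest response in the series, negative = inhibition: 0% = enzyme reaction without inhibitor and -100% = no enzyme wells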
# Conditions: Biochemical Sfp PPTase activity
# How it was run: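 Reaction rates are the 30-min fluorescence difference (ex 525, em 598 nm) in wells containing 15 nM Sfp, 5 uM rhodamine-CoA and 12.5 uM BHQ-2-YbbR at pH 7.6 with 10 mM MgCl2.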
# Potency is read from the fitted curve at half-maximal effect.
SMILES,"largest response in the series, negative = inhibition",Potency
COc1ccc(-n2ncc3c2CC(C)(C)CC3NC(=O)CCc2c(C)nn(C)c2C)cc1 (stereo unspecified),11.2% (inactive),–
CC(CCO)Nc1nc2c([nH]1)c(=O)n(C)c(=O)n2C (stereo unspecified),11.2% (inactive),–
CCCSc1nc2sc3c(c2c(=O)n1-c1ccc(OC)cc1)CCN(C)C3,-7.59% (inactive),–
CCc1ccccc1NC(=O)CSc1nnc([C@@H](NC(=O)OC(C)(C)C)C(C)C)o1,0.218% (inactive),–
Cc1cc(C(=O)N/N=C/c2ccc(O)c([N+](=O)[O-])c2)c(C)n1-c1ccc(F)cc1,-9.8% (inactive),–
CSc1sc(C(=O)NC(=O)NCc2cccnc2)c(C)c1-c1ccon1,9.79% (inactive),–
Cc1nc2sc(C(c3ccco3)N3CCOCC3)c(O)n2n1 (stereo unspecified),-2.77% (inactive),–
Cc1ccc(C(=O)O)cc1NC(=O)c1ccc(Cn2nc(C)c(Cl)c2C)o1,–,56.2 µM (active)
NNC(=O)CNC(c1ccccc1)c1cc(Cl)ccc1NC(=O)c1ccccc1 (stereo unspecified),5.82% (inactive),–
COC(=O)C(C(=O)OC)C1c2ccccc2C=C(C2CC2)N1C(=O)OC (stereo unspecified),22.5% (inactive) and 27.4% (inactive),–
Cn1c(SCC(=O)c2ccc(F)cc2)nnc1-c1ccccn1,-4.04% (inactive),–
CN(C)CCNc1ccc(-c2n[nH]c(=O)c3ccccc23)cc1[N+](=O)[O-],16.7% (inactive),–
COc1ccc(NC(=S)Nc2ccc(S(N)(=O)=O)cc2)c(C)c1,–,50.1 µM (active)
CC(=O)c1ccc(N2CCN(C(=O)C3CCN(S(=O)(=O)c4ccc5c(c4)CC(C)N5C(=O)C4CC4)CC3)CC2)cc1 (stereo unspecified),-0.0372% (inactive),–
CC(C)(C)C(=O)NC1CC2CCCC(C1)N2C(=O)Nc1ccccc1F (stereo unspecified),15.8% (inactive),–
COC(=O)c1ccc(NC(=O)CSc2nncn2-c2cccnc2)cc1,16.4% (inactive),–
COc1ccc(-c2cc(C(=O)NC(Cc3c[nH]c4ccccc34)C(=O)O)c(C)o2)cc1OC (stereo unspecified),–,35.5 µM (active)
Cc1ccc2cccc(OCCCOc3ccccc3CO)c2n1,13.6% (inactive),–
O=C(NCc1ccccn1)[C@]1(C(F)(F)F)C[C@H](CCc2ccccc2)CCCO1,-24.4% (inactive),–
COCCNC(=O)c1ccc(Cn2c(SCC(=O)NCC3CCCO3)nc3ccc(Br)cc3c2=O)cc1 (stereo unspecified),-12.8% (inactive),–
S=c1[nH]nc(-c2cccnc2)n1/N=C/C(Cl)=C\c1ccccc1,-12.9% (inactive),–
Cc1ccc(-c2c3c(=O)n(C)c(=O)n(C)c3cn2-n2cnnc2)cc1,12.6% (inactive),–
CSc1cccc(NC(=O)CN2C(=O)COc3ccc(S(=O)(=O)N4CCOCC4)cc32)c1,10.2% (inactive),–

SMILES,"largest response in the series, negative = inhibition",Potency
COc1ccc(CCNC(=O)c2cnc(Cl)c(Cl)c2)cc1,9% (inactive),–
Cc1ccc(S(=O)(=O)NCc2ccc(C(=O)NC3CCC(C)CC3)cc2)cc1 (stereo unspecified),17% (inactive),–
COc1cccc(OC)c1C(=O)NC(=S)NCc1ccco1,-3.61% (inactive),–
CCCn1c(SCC(=O)c2ccc3c(c2)OCCO3)nnc1C(C)C,–,79.4 µM (active)
CCOc1ccc(N(CC(=O)Nc2cccc(OC)c2)S(C)(=O)=O)cc1,21.6% (inactive),–
CCC(C)(C)NC(=O)C(c1ccc(OC)cc1)N(C(=O)CCC(=O)Nc1cc(C)on1)c1ccc(OC)cc1OC (stereo unspecified),11.3% (inactive),–
CCOc1ccc(OCC)c(-c2c(=O)n(OCc3ccc(Cl)cc3)c3ccccc3[n+]2[O-])c1,–,100 µM (active)
CCN(CC(=O)Nc1ccc(C)c(S(=O)(=O)N(C)C)c1)Cc1ccccc1,-18.4% (inactive),–
COc1ccc(S(=O)(=O)n2nc(C)c(S(=O)(=O)N3CCOCC3)c2C)cc1,8.67% (inactive),–
CCOc1ccc2nc(NCCNS(=O)(=O)c3ccccc3)c(C#N)cc2c1,–,79.4 µM (active)
CCCCc1nnc(NC(=O)CS(=O)(=O)Cc2ccccc2)s1,8.57% (inactive),–
COc1ccc(C(C)NC(=O)C23CC4CC(CC(C4)C2)C3)cc1 (stereo unspecified),5.95% (inactive),–
O=C(Nc1cccc(F)c1)[C@@H]1CCCN1,1.19% (inactive),–
CCCC(=O)N1CCC(CCC(=O)NC2CC2)CC1,11.2% (inactive),–
O=C(NCCc1ccc(Cl)cc1)c1cccc(N2CCCC2=O)c1,4.32% (inactive),–
Cc1ccc(-c2nn(-c3ccccc3)cc2/C=C/C(=O)Nc2cccc(S(N)(=O)=O)c2)cc1,12.2% (inactive),–
Cc1ccc(C(=O)CSc2nnc(Cn3nnc4ccccc43)n2C)cc1,4% (inactive),–
O=C(CN1CCOCC1)N/N=C/c1ccc(-c2ccc(Br)cc2)o1,-29.3% (inactive),–
C/C(CC(=O)NC(C)c1ccccc1)=N\NC(N)=S (stereo unspecified),–,79.4 µM (active)
COc1ccc(-c2nc3c(c4c2C[C@H](c2ccccc2)OC4)CN(C(=O)C2CC2)CC3)c(C)c1,12.8% (inactive),–
COc1ccc(-c2oc3ncnc(NCCCO)c3c2-c2ccc(OC)cc2)cc1,-12.6% (inactive),–
CCOC(=O)C1Sc2[nH]c(=O)sc2C(c2ccc(Cl)cc2)C1C(=O)OCC (stereo unspecified),–,22.4 µM (active)
CCS(=O)(=O)Nc1ccc(C(=O)NCCSc2ccccc2)cc1,22% (inactive),–

SMILES,"largest response in the series, negative = inhibition",Potency
CCOC(=O)c1ccccc1N1C(=O)C2Sc3[nH]c(=O)sc3C(/C=C/c3ccccc3)C2C1=O (stereo unspecified),–,12.6 µM (active)
O=c1/c(=C/c2ccc(CNS(=O)(=O)c3ccccc3)o2)sc2n1CCN=2,–,50.1 µM (active)
Cc1cc(C)c2nc(-c3ccco3)cc(C(=O)O)c2c1,–,20 µM (active)
CC1CCCCN1C(=O)Cn1c(=O)oc2cc(S(=O)(=O)N3CCCCC3)ccc21 (stereo unspecified),10.7% (inactive),–
C=CCSc1nc2c(c(=O)[nH]c(=O)n2C)n1Cc1ccccc1,9.86% (inactive),–
CC(OC(=O)CN1C(=O)COc2ccccc21)C(=O)NCc1ccc(F)cc1 (stereo unspecified),16.7% (inactive),–
COc1ccc(S(=O)(=O)N2CCC(C(=O)N3CCCC3)CC2)cc1C,9.47% (inactive),–
CCc1ccc(N(C(=O)c2csnn2)C(C(=O)NC2CCCCC2)c2cccnc2)cc1 (stereo unspecified),-9.84% (inactive),–
CCOC(=O)c1c(C)[nH]c(=S)c(C#N)c1-c1ccccc1,–,79.4 µM (active)
O=C(N/N=C/c1ccccn1)C12CC3CC(CC(C3)C1)C2,-35% (inactive),–
COc1ccc(CNC(=O)CN(c2ccc(OC)c(Cl)c2)S(=O)(=O)c2ccc(C)cc2)cc1,17.9% (inactive),–
Cc1cc(SCC(=O)c2ccccc2)nc(SCC(=O)c2ccccc2)n1,11.4% (inactive),–
CCOC(=O)N1CCN(S(=O)(=O)c2ccc(-n3cnnn3)cc2)CC1,6.31% (inactive),–
COc1ccccc1NC(=O)CCN1CCN(c2ccc(Cl)cc2)CC1,3.28% (inactive),–
CC(=O)c1cccc(OCc2cc(C(=O)NC(C)Cc3cccnc3)no2)c1 (stereo unspecified),16.6% (inactive),–
COc1cc(COCC(O)CN2CCN(Cc3ccc4c(c3)OCO4)CC2)cc(OC)c1OC (stereo unspecified),8.76% (inactive),–
O=C(Nc1nc2ccccc2s1)c1ccc2c(c1)OCO2,16.2% (inactive),–
COc1cc(-c2nn3c(-c4cccc(C)c4)nnc3s2)cc(OC)c1OC,10.2% (inactive),–
Cc1ccnc(NC(=O)CCNS(=O)(=O)c2ccc(C)c(C)c2)c1,9.67% (inactive),–
S=C(c1ccccc1)N1CCCC1,9.23% (inactive),–
CCc1cccc(NC(=O)CCCN2C(=O)C(c3ccccc3)Oc3cccnc32)c1 (stereo unspecified),11.6% (inactive),–
Cc1[nH]c2ccc(C(=O)N3CCN(C)CC3)cc2c1C,9.64% (inactive),–
CCCc1c(C(=O)N/N=C(\C)CCc2ccc(OC)cc2)nnn1-c1nonc1N,10.3% (inactive),–

SMILES,"largest response in the series, negative = inhibition",Potency
O=C(CN1C(=O)COc2ccccc21)NCCN1CCc2ccccc2C1,7.58% (inactive),–
CCCCn1c(=S)[nH]c2ccccc2c1=O,8.99% (inactive),–
COC(=O)C(CC(C)C)NS(=O)(=O)c1cc(Br)ccc1Br (stereo unspecified),6.49% (inactive),–
CCOc1ccc(C(=O)Nc2ccc(CN3CCOCC3)cc2)cc1Cl,8.41% (inactive),–
CC(=O)Nc1ccc(S(=O)(=O)N2CCC(NC(=O)c3ccccc3)CC2)cc1,22.8% (inactive),–
CC1CCN(S(=O)(=O)c2ccc(NC(=O)C3CC(=O)N(c4ccccc4)C3)cc2)CC1 (stereo unspecified),6.28% (inactive),–
O=S(=O)(Cc1nnnn1-c1ccc(Br)cc1)c1ccc(F)cc1,6.04% (inactive),–
C=CC1=C2C=C(C3CC3)N(CC(C)C)C=C2C(=O)C(C)(OC(=O)c2ccco2)C1=O (stereo unspecified),5.15% (inactive),–
COc1ccc(/C(C)=N\NC(=O)c2ccc(-c3ccccc3)cc2)c(F)c1,12.8% (inactive),–
Cc1ccc(Cc2nc(-c3cccc(C)c3)no2)cc1,12.9% (inactive),–
Cc1ccc(C)c(S(=O)(=O)N2CCCOC2CNC(=O)C(=O)NC2CCCCC2)c1 (stereo unspecified),11.5% (inactive),–
Cc1cc(C)c2nc(N(CCN(C)C)C(=O)/C=C/c3cccs3)sc2c1,–,89.1 µM (active)
CCCc1nnc(NC(=O)CN2C(=O)c3ccccc3S2(=O)=O)s1,–,22.4 µM (active)
O=C(O)c1ccc(NC(=O)c2ccc(COc3ccc(Cl)cc3)o2)cc1,9.95% (inactive),–
CC(C)(COC(=O)Nc1ccccc1)COC(=O)Nc1ccccc1,5.47% (inactive),–
COc1cc(NC(=S)N2CCCC(C)C2)cc(OC)c1OC (stereo unspecified),–,20 µM (active)
CCCn1c(C2CCCN2c2nc(-c3ccc(OC)cc3)cs2)nc2ccccc21 (stereo unspecified),–,89.1 µM (active)
O=C(c1ccccc1F)N1CCN(S(=O)(=O)c2ccc(Br)cc2)CC1,9.87% (inactive),–
O=S(=O)(c1cccc(Cn2nnc(-c3ccc(F)cc3)n2)c1)N1CCOCC1,3.33% (inactive),–
O=C1CCC([N+](=O)[O-])C(c2ccccc2Br)N1 (stereo unspecified),15.7% (inactive),–
CCCCCCCCCCOC(=O)Cn1c(COc2cccc(OC)c2)[n+](C)c2ccccc21,–,44.7 µM (active)
CCC(=O)Nc1sc(C(=O)N2CCCCC2)c(C)c1C#N,8.83% (inactive),–
